Screening results deposited in PubChem BioAssay by National Center for Advancing Translational Sciences (NCATS).
NPC1 promoter act: qHTS Assay for NPC1 Promoter Activators; Potency, µM (doses to about 9.22 µM), usual class: activators; Huh7 NPC1 promoter luciferase reporter, 24 h; hit rate 2.4% among 320,000; note: nearly all actives have a fitted effect of over 60% in size
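Quantitative HTS used a cell-based reporter: Huh7 cells stably bearing the NPC1 promoter upstream of luciferase were treated with compounds for 24 h, and promoter activation was read as luminescence.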
SMN2 splice up: qHTS Assay for Enhancers of SMN2 Splice Variant Expression; Potency, µM (doses to about 46.1 µM), hits mostly activators; AID 1458, 2008; HEK293 SMN2-luciferase splicing reporter, luminescence, 30-36 h; hit rate 2.8% among 210,000; note: nearly all actives have a fitted effect of over 55% in size
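qHTS luciferase splicing reporter: luminescence rises when SMN2 exon 7 is included in transfected HEK293 cells. Compound exposure lasted 30-36 h at 37C, with 4.5 mM final sodium butyrate as control, followed by a ONE-Glo read.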
ELG1 repair inh: qHTS screen for small molecules that inhibit ELG1-dependent DNA repair in human embryonic kidney (HEK293T) cells expressing luciferase-tagged ELG1; HEK293T ELG1-luciferase reporter, luminescence, 16 h; DNA damage induced by 5-fluorouridine; AID 504467, 2011; Potency, µM (titrated, usually from 46.1 µM), usual class: inhibitors; hit rate 2.3% among 330,000; note: nearly all actives have a fitted effect of over 55% in size
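Quantitative HTS, concentration-response format. 2,000 cells/well co-treated with 5-fluorouridine and compound, 16 hr in 5% CO2 at 37 °C; ONE-Glo luminescence read after 30 min.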
Rab9 prom act: qHTS Assay for Rab9 Promoter Activators; AID 485297, 2010; hit rate 2.8% among 320,000; Potency, µM (titrated, usually from 9.22 µM), usual class: activators; Huh7 Rab9 promoter-luciferase reporter, luminescence, 24 h; note: nearly all actives have a fitted effect of over 60% in size
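Measured in stably transfected Huh7 cells bearing a Rab9 promoter–luciferase construct: 24 h compound treatment at 37 °C, followed by luminescence detection.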
FLuc modulator: qHTS profiling assay for firefly luciferase inhibitor/activator using purifed enzyme and Km concentrations of substrates (counterscreen for miR-21 project) | AID 588342, 2011 | purified FLuc, Km substrates, luminescence inhibition | hit rate 6.9% among 360,000 | Potency, µM (highest dose often 57.5 µM), usual class: inhibitors; note: nearly all actives have a fitted effect of over 55% in size
Target sequence (P08659 whole entry, looked up): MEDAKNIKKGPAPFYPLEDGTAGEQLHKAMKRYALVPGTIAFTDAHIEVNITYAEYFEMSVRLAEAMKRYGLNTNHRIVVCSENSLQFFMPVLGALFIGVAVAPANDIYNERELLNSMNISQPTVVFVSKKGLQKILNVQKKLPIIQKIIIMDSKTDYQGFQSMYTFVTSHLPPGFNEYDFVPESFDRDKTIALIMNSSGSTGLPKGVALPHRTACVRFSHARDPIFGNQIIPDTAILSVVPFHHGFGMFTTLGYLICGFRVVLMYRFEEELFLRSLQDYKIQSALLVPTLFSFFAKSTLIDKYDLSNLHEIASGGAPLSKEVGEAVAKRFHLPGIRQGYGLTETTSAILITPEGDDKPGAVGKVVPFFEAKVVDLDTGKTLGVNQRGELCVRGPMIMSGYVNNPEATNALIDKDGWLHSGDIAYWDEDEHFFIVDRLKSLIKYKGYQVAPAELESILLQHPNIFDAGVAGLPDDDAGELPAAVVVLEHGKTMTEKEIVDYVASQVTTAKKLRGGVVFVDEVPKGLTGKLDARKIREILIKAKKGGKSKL
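Biochemical qHTS of compounds, final roughly 60 µM downward over six points, against 10 nM purified firefly luciferase using Km concentrations of substrates (10 uM D-luciferin, 10 uM ATP) in Tris acetate pH 7.5 buffer; luminescence output.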
ELG1 genotoxic: qHTS screen for small molecules that induce genotoxicity in human embryonic kidney (HEK293T) cells expressing luciferase-tagged ELG1 | AID 504466, 2011 | hit rate 1.3% among 330,000 | HEK293T ELG1-luciferase reporter, luminescence, 16 h | Potency, µM (series often up to 46 µM), usual class: activators; note: nearly all actives have a fitted effect of over 60% in size
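DMSO vehicle served as control against compound-treated ELG1-luciferase HEK293T cells; exposure lasted 16 hr at 37 °C and 5% CO2, followed by ONE-Glo luminescence detection after 30 min.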
A number is an active result; n = inactive; u = inconclusive; x = no result shown; [ ] = dose if it differs, or a comment. Hits are enriched below; roughly 9.4% of the tested compounds scored in any of these assays. Calls come from the whole dose curve; as a rule, active = well fitted curve in the direction sought with a large enough effect; inconclusive = small, poorly fitted or top-dose-only effect, or another doubt; inactive = no such curve, though single readings can be large; an effect the other way counts as inactive or inconclusive.

SMILES	NPC1 promoter act	SMN2 splice up	ELG1 repair inh	Rab9 prom act	FLuc modulator	ELG1 genotoxic
CCN(Cc1nc2ccccc2c(=O)[nH]1)C(=O)c1cccc(NC(=O)c2cccs2)c1	n	x	u	n	u	n
Cc1nc(-c2cccs2)sc1C(=O)O	n	x	n	n	n	n
NS(=O)(=O)c1ccc(NC(=O)c2ccc3c(c2)OCO3)cc1	n	x	n	n	n	n
CCN(c1ncnc2c1c(-c1ccccc1)cn2-c1ccccc1)C1CCCCC1	x	x	x	x	n	x
Cc1ccc(C)c(CN2C(=O)c3ccccc3S(=O)(=O)c3ccc(C(=O)N4CCN(c5ccccc5F)CC4)cc32)c1	x	n	x	x	n	x
COc1ccc(Cn2c(O)c(/C=N/NC(=O)c3cccnc3)c3ccccc3c2=O)cc1	n	n	18µM	n	u	n
Cc1ccc(-n2ncc3c(Nc4ccc(Oc5ccccc5)cc4)ncnc32)cc1	x	x	x	x	n	x
Cc1ccc(C(=O)c2sc(Nc3ccccc3F)c(S(=O)(=O)c3ccccc3)c2N)c(C)c1	x	x	x	x	n	x
O=C(N/N=C1\CCc2ccccc21)c1ccc(O)cc1	2.8µM	18µM	u	2.8µM	7.6µM	4.6µM
Cc1noc(NS(=O)(=O)c2ccc(NC(=O)c3ccc(N(C)C)cc3)cc2)c1C	n	x	u	n	x	n
CC1=C(c2ccc(C(C)C)cc2)S(=O)(=O)NC1=NCc1ccccc1C	x	x	x	x	n	x
c1ccc(CSc2nnc(C3CCNCC3)o2)cc1	x	x	x	x	n	x
O=C(N/N=C/c1cc([N+](=O)[O-])ccc1O)c1c[nH]c2ccccc12	n	x	8.2µM	n	n	n
O=C(CCN1C(=O)/C(=C\C=C\c2ccccc2)SC1=S)Nc1cccc(C(=O)O)c1	3.16µM	x	u	u	0.953µM	u
O=C(/C=C/c1ccc(N2CCC(c3ccccc3)=N2)cc1)c1ccccc1	n	n	u	n	15.1µM	n
CCn1c(SCC(=O)Nc2cccc(NC(=O)c3cccs3)c2)nnc1-c1ccncc1	n	x	18µM	n	u	n
COc1ccc(Cl)cc1C(=O)NC(=S)Nc1ccccc1N1CCOCC1	n	x	n	n	n	n
Cc1ccsc1/C=N/Nc1ccc(C(=O)O)cc1	u	x	u	u	0.269µM	u
O=C(Nc1ccc2nn(-c3ccccc3)nc2c1)c1cccnc1	3.5µM	n	u	u	u	n
CCOC(=O)c1cnc(-c2ccccc2)nc1C(F)(F)F	n	n	n	n	u	n
O=C(CSc1nc2cc(C(=O)NC3CCCC3)ccc2c(=O)n1CC1CCCO1)c1cccc(Cl)c1 (stereo not drawn)	x	x	x	x	n	x
Cn1c(=O)c(C(=O)COc2ccc(F)cc2Cl)c(N)n(Cc2ccccc2)c1=O	n	n	23.1µM	n	n	n
CCCS(=O)(=O)Nc1cccc(-c2cn3c(n2)SCC3)c1	n	x	u	n	n	n
Cc1cccc(S(=O)(=O)Nc2cccc3c2C(=O)c2ccccc2-3)c1	n	n	n	n	n	n
O=C(Nc1ccc(F)cc1)Nc1nnc(-c2ccco2)s1	u	n	u	2.8µM	n	n
SMILES	NPC1 promoter act	SMN2 splice up	ELG1 repair inh	Rab9 prom act	FLuc modulator	ELG1 genotoxic
Cc1ccc(-c2nc(NC(=O)c3nn(C)cc3[N+](=O)[O-])sc2C)cc1	n	n	16.4µM	n	n	n
Cc1nc2cc(NC(=O)c3ccc(Br)s3)ccc2s1	0.4µM	x	u	0.32µM	0.48µM	u
COc1ccc(-c2nnc(SCC(=O)Oc3cccc(C)c3C)o2)cc1	x	x	x	x	n	x
CCc1c(O)nc(SCC(=O)Nc2nc3ccccc3s2)n(-c2ccc(C)cc2)c1=O	n	x	u	n	21µM	n
COc1ccc2oc(=O)c(C(=O)NCC3CCCO3)cc2c1 (stereo not drawn)	n	n	u	n	u	u
CCC(CC)C1=NN2C(=N)/C(=C\c3cc(C)n(-c4cccc(C)c4)c3C)C(=O)N=C2S1	n	n	n	n	n	n
CCN1C(=O)S/C(=C/c2cn(C)c3ccccc23)C1=O	n	n	n	n	12µM	n
Cc1ccc(Cl)cc1N1CCN(c2nc3ccccc3c3nc(-c4cccnc4)nn23)CC1	x	n	x	x	n	x
COc1ccc2c(CNC3CCC(C)CC3)c(C(=O)O)n(Cc3ccc(F)cc3)c2c1 (stereo not drawn)	x	x	x	x	n	x
O=[N+]([O-])c1cc2c(cc1C=Nc1ccccc1)OCO2	n	n	n	n	n	n
O=C(Nc1ccc(Cl)c(S(=O)(=O)N2CCOCC2)c1)c1ccncc1	x	x	u	x	x	n
CCOc1ccc(NS(=O)(=O)c2cc(NC(=O)c3ccc(C)cc3)ccc2Cl)cc1	n	n	6.5µM	n	13µM	n
COC(=O)c1ccc(N2C(=O)CC(SCCN)C2=O)cc1 (stereo not drawn)	u	11µM	u	u	u	12µM
CC(C)(C)OC(=O)N/N=C/c1cccc([N+](=O)[O-])c1	2.5µM	11µM	u	3.2µM	6µM	u
COC(=O)c1n[nH]n(-c2ccccc2)c1=O	x	n	x	x	n	x
COc1ccc(N2CCn3c2nc2c3c(=O)n(CCc3ccccc3)c(=O)n2C)c(OC)c1	n	n	u	n	n	n
Cc1noc(NS(=O)(=O)c2ccc(N/C=C/C(=O)c3ccncc3)cc2)c1C	n	n	n	n	n	n
CCC1CCc2c(sc(NC(=O)c3cccnc3)c2C(N)=O)C1 (stereo not drawn)	n	n	u	u	u	u
O=C(COc1ccc([N+](=O)[O-])cc1)N/N=C/c1cc([N+](=O)[O-])ccc1N1CCOCC1	n	n	18.4µM	n	n	n
COc1ccc(NC(=O)Nc2nc3c(s2)CCCC3)cc1	3.98µM	12.6µM	u	1.78µM	4.78µM	n
CCOC(=O)c1cccc(Nc2ccc3cc(S(=O)(=O)N4CCCCC4)ccc3n2)c1	x	x	x	x	n	x
COC(=O)c1ccc(/C=C2\N=C(SC)SC2=O)cc1	n	x	u	n	n	n
CCOC(=O)N/N=C\c1ccc(OC(=O)c2ccc3c(c2)OCO3)cc1	n	n	u	n	15µM	n
CCOC(=O)c1c(C)[nH]c(C)c1C(=O)COC(=O)CNC(=O)C1CCCCC1	n	n	n	n	n	n
COC(=O)C1CCN(C(=O)/C=C/c2ccc(OC)cc2)CC1	0.28µM	x	u	1.1µM	21µM	2.3µM
SMILES	NPC1 promoter act	SMN2 splice up	ELG1 repair inh	Rab9 prom act	FLuc modulator	ELG1 genotoxic
COc1cc(C(=O)NCC(c2ccc(N(C)C)cc2)N2CCc3ccccc32)cc(OC)c1OC (stereo not drawn)	x	x	x	x	n	x
N#C/C(=C\c1ccc(-c2cccc([N+](=O)[O-])c2)o1)C(=O)N1CCOCC1	n	x	n	n	u	n
COc1ccc(CNC(=O)c2ccc(-c3nc(CSc4ccccc4)c(C)o3)cc2)c(OC)c1	x	x	x	x	n	x
Cc1nonc1C(=O)N/N=C/c1ccccc1	n	x	n	n	11µM	n
COc1ccc(Br)cc1Cn1nnc(C(=O)Nc2ccc3c(c2)OCCO3)c1N	n	x	n	n	u	n
COc1ccc(NC(=O)C=C(C)C)cc1Cl	x	11.2µM	x	x	12µM	x
COc1ccc2c(c1)CC/C2=N\OC(=O)c1ccccc1OC	n	n	u	n	3µM	u
O=C(CCN1C(=O)/C(=C/c2ccc(Cl)cc2)SC1=S)Nc1cccc(C(=O)O)c1	n	x	n	n	15.1µM	n
CCCOc1ncnc2c1[nH]c1ccc(OC)cc12	1.12µM	x	u	0.562µM	2.39µM	u
O=C(Nc1ccc2c(c1)CCC2)c1ccccc1F	0.89µM	4.5µM	u	0.71µM	3µM	u
